This is part of a sample that, as a whole, favours compounds with a hit. Of some 83,000 tested, about 20% had one in any assay.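 Values shown are percent growth following 48 h exposure of cells in 96-well plates to a single concentration of compound; below 10 was considered active.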 Unmarked numbers belong to inactive results. The source made the active and inactive calls.
What follows are molecules tested on HL-60(TB) leukemia (assay: NCI-60 one-dose screen, 48 h (100 = growth as untreated, 0 = no growth, -100 = all killed)). Settings: 10 µM unless noted.

| SMILES | growth |
| --- | --- |
| COc1ccccc1C(=O)O/N=C(\N)Cc1cccc2ccccc12 | 96.3% |
| CC/C=C(\C)C(CCC)(CN=O)C(=O)OCC (stereo not given) | 110% |
| C[n+]1c2ccccc2nc2c(N)cc(N)cc21 | 74.7% |
| Cc1cc(Nc2ccc(C(=O)N3CCCC3)cc2)nc(NCCCNc2ccnc3cc(Cl)ccc23)n1 | 84.4% |
| COc1ccc(OC)c2ncccc12 | 98.9% |
| Nc1nc(N)c2cc(Sc3ccc4ccccc4c3)ccc2n1 | 31.4% |
| Cc1ccc(-c2nc(N3CCN(CC(=O)Nc4ccc(Cl)cc4)CC3)c3ccccc3n2)cc1 | 99.8% |
| C=CCn1c(=O)c2cnc(Nc3ccc(N4CCN(C)CC4)cc3)nc2n1-c1cccc(C(C)(C)O)n1 | -22.4% (active) |
| Cc1[nH]c(C(=O)Nc2ccc(C(=O)N3CCNCC3)cc2OC(C)C)c(Cl)c1Cl | 57.4% |
| COc1ccc(N/C=C/C2=[N+](C)c3ccccc3C2(C)C)c(OC)c1 | 99.3% |
| CC[C@]1(O)C[C@@H]2CN(CCc3c([nH]c4ccccc34)[C@@](C(=O)OC)(c3cc4c(cc3OC)N(C)[C@H]3[C@@](O)(C(N)=O)[C@H](O)[C@]5(CC)[C@@H]6C[C@@H]6CN6CC[C@]43[C@@H]65)C2)C1 | -3.28% (active) |
| O=[N+]([O-])c1ccc(O)c2ncccc12 | -4.85% (active) |
| CN1CCC(=C2c3ccccc3C=Cc3ccccc32)CC1 | 85.1% |
| Cc1cc(N2CCCCC2)nc(N(CCNc2ccnc3cc(Cl)ccc23)Cc2ccccn2)n1 | 41.6% |
| O=C(CN1CCOCC1)Nc1ccc2ncnc(Nc3ccc(OCc4cccc(F)c4)c(Cl)c3)c2c1 | 75.2% |
| CCN(CC)CCC(CNc1ccnc2cc(Cl)ccc12)c1ccc(Cl)cc1 (stereo not given) | -53.9% (active) |
| S=C1CCCC(=S)N1 | 101% |
| COc1ccc(/C=C2/C(=O)ON=C2C)cc1 | 103% |
| CCNCCNc1cc(-c2ccc(F)cc2)c(C#N)c2nc3ccccc3n12 | -48.8% (active) |
| COc1ccc(CCNC=O)cc1OC | 96.9% |

| SMILES | growth |
| --- | --- |
| COc1ccc(C2c3ccc4ccccc4c3Oc3nc(C)[nH]c(=O)c32)cc1 (stereo not given) | 99.3% |
| COc1ccc(/C=C2/CN(C(=O)c3ccc(C)cc3)C/C(=C\c3ccc(OC)cc3)C2=O)cc1 | 80% |
| CNC(=O)c1cc(COc2nnc(Nc3ccc(Cl)cc3)c3ccoc23)ccn1 | 120% |
| CCCC(CC)(C(=O)Nc1ccc2nc(C)cc(N)c2c1)C(=O)Nc1ccc2nc(C)cc(N)c2c1 | 100% |
| CCCCCN1C=C/C(=C\C(=O)N(C)c2ccc(OC(F)(F)F)cc2)c2ccccc21 | 111% |
| CN1C[C@@H](c2ccc(Cl)cc2)[C@]2(NC(=S)N(c3ccccc3)C2=O)[C@@]12C(=O)NC1C=CC(Br)=C[C@H]12 (stereo not given in full) | 40.2% |
| CC(CN)[C@@H]1CC[C@]2(CO)CC[C@]3(C)[C@H](CC[C@@H]4[C@@]5(C)CCC(N)C(C)(C)[C@@H]5CC[C@]43C)[C@@H]12 (stereo not given in full) | 31.5% |
| COc1ccc2c(c1)CCc1[nH]nc(-c3cc(OC)c(OC)c(OC)c3)c1-2 | -20.4% (active) |
| Cc1cn([C@]2(CF)O[C@H](CO)C2C)c(=O)[nH]c1=O (stereo not given in full) | 105% |
| C=CC(=O)Nc1cccc(Oc2nc(Nc3ccc(N4CCN(C)CC4)cc3)nc3ccsc23)c1 | -62% (active) |
| O=[N+]([O-])c1c(F)cccc1Nc1cccc(F)c1 | 100% |
| Cc1ccc(Cl)cc1N1C(=O)CC(Sc2ccccc2N)C1=O (stereo not given) | 110% |
| CCCCCCCCN(CCO)CCCCCCCC | 100% |
| CC1CC2C3CCC4=CC(=O)CCC4(C)C3CCC2(C)C1(O)C(=O)CO (stereo not given) | 75.4% |
| COc1ccc(/C=N/NC(=O)Cn2c(-c3ccc(S(C)(=O)=O)cc3)nc3ccccc32)cc1 | 161% |
| O=C(COc1ccc(-c2nc3ccccc3[nH]2)cc1)N=Nc1c(O)[nH]c2ccccc12 | 103% |
| [2H]c1nc(Nc2ncc(F)c(-c3cc(F)c4nc(C)n(C(C)C)c4c3)n2)c([2H])c([2H])c1CN1CCN(CC)CC1 | 24.6% |
| COC1=C(OC)C(=O)C(SC/C=C(\C)CCCC(C)CCCC(C)CCCC(C)C)=CC1=O (stereo not given) | -36.3% (active) |
| CN[C@@H](C)C(=O)N[C@H]1CCS[C@H]2CC(C)(C)[C@@H](C(=O)N[C@H]3c4ccccc4C[C@H]3OCC#CC#CCO[C@@H]3Cc4ccccc4[C@@H]3NC(=O)[C@H]3N4C(=O)[C@@H](NC(=O)[C@H](C)NC)CCS[C@H]4CC3(C)C)N2C1=O | -47.4% (active) |
| C=CCN1C(=O)c2cccc3c(-c4ccc5c(c4)ncn5C4CCCCC4)ccc(c23)C1=O | 25.5% |
